The sample as a whole holds a higher share of hits than the screen did.
Giardia killer = Small Molecules that selectively kill Giardia lamblia: qHTS; Giardia lamblia trophozoite viability; activity change, % at 7.66 µM, hits read low; hit rate 0.15% among 340,000; AID 540267, 2011; in the data active means activity change below about -80%; inconclusive means between about -30% and that limit;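 further: parasites exposed to compound for two days anaerobically before the ATP read; on the % scale 0 is the no-effect control and ±100 the full control effect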
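Luminescent ATP signal served as the viability read-out, measured 15-30 min after adding ATP detection reagent to trophozoites that had been incubated with compounds for 48 hrs at 37 deg C anaerobically at 100 cells/well.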
ERG Ets-DNA blk = qHTS for Small Molecule Inhibitors of the ERG Ets/DNA interaction; Transcriptional regulator ERG (Homo sapiens), P11308; fluorescence polarization, His-ERG Ets domain / labelled DNA; Potency, µM (doses to about 76.9 µM), inactives show top-dose FP activity, negative = inhibition, most hits filed as inhibitors; hit rate 0.028% among 370,000; AID 624246, 2012; active means well fitted inhibition curve with a large enough effect in the polarisation, with a control signal flat; inconclusive means small, poorly fitted or top-dose-only effect, or effect the other way, or a change in a side signal; inactive means no such curve, though single readings can be large or run the other way; the % refers to the polarisation;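 further: polarization taken with two DNA probes labelled with fluorescein and Texas red; potency means the concentration at half of the fitted maximal effect; % of control where 0% means no effect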
Target sequence (P11308 whole entry, looked up, the tested form may be a part): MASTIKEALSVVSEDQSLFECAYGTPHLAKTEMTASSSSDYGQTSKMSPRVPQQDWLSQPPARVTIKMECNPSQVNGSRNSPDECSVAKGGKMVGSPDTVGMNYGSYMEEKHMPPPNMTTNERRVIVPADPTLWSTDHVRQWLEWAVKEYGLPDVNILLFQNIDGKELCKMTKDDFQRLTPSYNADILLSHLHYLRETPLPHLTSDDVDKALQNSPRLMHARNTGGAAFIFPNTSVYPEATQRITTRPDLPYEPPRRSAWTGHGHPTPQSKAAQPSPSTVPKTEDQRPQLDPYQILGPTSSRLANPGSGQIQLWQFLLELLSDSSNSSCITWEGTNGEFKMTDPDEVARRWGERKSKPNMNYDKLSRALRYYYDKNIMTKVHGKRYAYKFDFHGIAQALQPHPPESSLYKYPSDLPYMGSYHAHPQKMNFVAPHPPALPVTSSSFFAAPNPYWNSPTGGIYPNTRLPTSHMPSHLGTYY
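His-tagged ERG Ets domain (1 uM in the protein solution; 300mM KCl, 50mM Tris-HCl, 1mM EDTA, 1mM DTT, pH 7.5) received compound, then a probe mix of 5 nM fluorescein-DNA and 100nM Texas-615-DNA. Fluorescence polarization was read for both dyes.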
Integrin act MD = qHTS for Activators of Integrin-Mediated Alleviation for Muscular Dystrophy; alpha7betagal myoblasts, beta-gal FDG fluorescence, 48 h; Potency, µM (doses to about 38.3 µM), without a hit: top-dose activation, most hits filed as activators; hit rate 0.064% among 350,000;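 further: potency means the concentration at half of the fitted maximal effect; 100% = response of the positive control SU9516; nearly all actives have a fitted effect of over 60% in size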
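alpha7betagal+/- myoblasts (passage 13, 250/well) treated 48 h at 37C with compounds at 1:260 dilution of DMSO stock. Lysed, then beta-galactosidase activity read as FDG fluorescence (ex 480/em 540) after 30 min, with pre-read for autofluorescence.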
RORgamma inh = qHTS for inhibitors of ROR gamma transcriptional activity. Potency, µM (top dose mostly 53.6 µM), for the others: top-dose activity change, negative = inhibition, hits mostly inhibitors. Nuclear receptor ROR-gamma (Mus musculus), P51450. hit rate 5.4% among 310,000. AID 2551, 2010. Drosophila S2 Gal4-RORgamma UAS-luciferase reporter, 20 h; further: potency means the concentration at half of the fitted maximal effect; on the % scale 0 is the no-effect control and ±100 the full control effect; nearly all actives have a fitted effect of over 60% in size
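Stable Schneider cell line, Gal4 DNA-binding domain fused to ROR gamma, UAS-luciferase. Cmpd 1 hr RT → CuSO4 700 uM final → 20 hr RT → luciferase reagent 10 min → luminescence.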
Gal4-VP16 FLuc = VP16 counterscreen qHTS for inhibitors of ROR gamma transcriptional activity; hit rate 3.5% among 310,000; AID 2546, 2010; Potency, µM (top dose mostly 53.6 µM), inactives show at the highest dose activity, negative = inhibition, actives largely listed as inhibitors; Drosophila S2 Gal4-VP16 UAS-luciferase, luminescence, 20 h;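 further: Gal4-VP16 expression switched on by copper sulfate through the metallothionein promoter; potency means the concentration at half of the fitted maximal effect; on the % scale 0 is the no-effect control and ±100 the full control effect; nearly all actives have a fitted effect of over 50% in size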
Numbers without * were called inactive; ? = inconclusive; . = not tested or not shown; [ ] = another dose, or the depositor's remark. Unless noted, the call rests on the fitted dose curve; in most records, active means well fitted curve in the direction sought with a large enough effect; inconclusive means small, poorly fitted or top-dose-only effect, or another doubt; inactive means no such curve, though single readings can be large; an effect the other way counts as inactive or inconclusive.

SMILES	Giardia killer	ERG Ets-DNA blk	Integrin act MD	RORgamma inh	Gal4-VP16 FLuc
Cc1ccc(C(=O)Nc2ccc(Nc3ccccc3)cc2)cc1Br	-15	5%	-12%	.	.
O=C(CN1CCN(c2ccccc2F)CC1)Nc1ccc2c(c1)CCC2	7	-2%	5%	-35%	22µM*
O=C(CCN1CCCCC1)c1ccc2c(c1)OCCO2	-1	.	-59%	11µM*	7.9µM*
O=C(c1cc(-c2ccc(O)cc2)on1)N1CCCCCC1	-8	8%	-16%	-2%	2%
CC1=C(C)/C(=N/OC(=O)c2cccc([N+](=O)[O-])c2)C=CC1=O	-2	-9%	-49%	3.5µM*	3.5µM*
C=CCNc1nc2c(c(=O)n(C)c(=O)n2C)n1CC	-13	-9%	-2%	-5%	-12%
CC(=O)Oc1ccc(N2C(=O)C3C(C2=O)C2(C)C=CC3(C)O2)cc1 (centres undefined)	.	.	.	4µM*	4.5µM*
Cc1cc(C)cc(NC(=O)CSc2nnc(Cc3cccn3C)n2-c2ccc(F)cc2)c1	8	2%	8%	?	11µM*
Cc1cccc(NC(=S)NCCSc2ccc(Cl)cc2)c1	4	0%	5%	3.2µM*	7.1µM*
COC(=O)C(NC(=O)c1ccccc1C(=O)O)c1ccc2ccccc2c1 (centres undefined)	1	0%	-21%	.	.
S=C(NCc1ccccc1)NCc1cccc(CNC(=S)NCc2ccccc2)c1	11	2%	11%	-9%[10 µM]	-1%
CCOc1cc(NC(=S)NCC2CCCO2)c(OCC)cc1NC(=O)c1ccccc1F (centres undefined)	4	2%	-25%	3.2µM*	7.9µM*
CCCN(CCC)Cc1c(C(=O)N/N=C/c2ccco2)nnn1-c1nonc1N	14	-9%	-24%	?	-13%
COC(=O)c1[nH]c2ccc(C)cc2c1NC(=O)CN1CCN(c2ccc(F)cc2)CC1	1	-8%	-20%	-43%	13µM*
COc1ccccc1NC(=S)Nc1ccccn1	-12	3%	-5%	1.6µM*	3.5µM*
CCc1ccc(/C(C)=N/NC(=O)c2ccccn2)cc1	11	0%	0%	?	-8%
COC(=O)c1ccccc1NC(=S)NC(=O)c1ccc2ccccc2c1	6	2%	-12%	?	?
Cc1nc2ccccc2nc1N1CCCCC1	-8	-2%	4%	19%	16%
O=C(/C=C/c1ccccc1)NC(NC(=S)Nc1ccc(Cl)cc1)C(Cl)(Cl)Cl (centres undefined)	25	13%	-62%	?	10µM*
O=C(Nc1nc2ccccc2n1Cc1ccccc1)c1ccc(COc2ccccc2[N+](=O)[O-])o1	0	5%	5%[7.66 µM]	?	?
COCCC1CCCCN1C(=O)c1ccc2nc(Cc3ccccc3F)oc2c1 (centres undefined)	-2	1%	-8%	-20%	0%
COc1ccccc1Sc1nc(-c2ccccn2)ncc1OC	-24	14%	-28%	7.9µM*	?
COc1ccc(N2CCN(C(=O)c3cc(S(=O)(=O)N4CCCCCC4)ccc3OC)CC2)cc1	-10	-6%	4%	.	.
Cc1ccc(-n2c(=S)[nH]c3nc4c(cc3c2=O)COC(C)(C)C4)cc1	1	-5%	1%	3.5µM*	?
C[C@@H]1CN([C@H](C)CO)C(=O)c2cc(Br)cnc2O[C@@H]1CN(C)C(=O)c1ccccc1	.	.	-15%	.	.
SMILES	Giardia killer	ERG Ets-DNA blk	Integrin act MD	RORgamma inh	Gal4-VP16 FLuc
COc1ccc(C(=O)NC(=S)NCc2ccco2)cc1	10	-1%	-18%	6.3µM*	11µM*
COc1ccc(C(=O)NCCn2ccc3ccccc32)c(OC)c1	9	8%	-10%	10µM*	?
CC(=O)Nc1ccc(NC(=O)c2cc([N+](=O)[O-])cc([N+](=O)[O-])c2)cc1	2	-2%	-36%	-22%	-5%
CC(=O)c1sc(Nc2nc3ccc(F)cc3s2)nc1C	-7	1%	-24%	3.2µM*	11µM*
C=CC[n+]1c(-c2ccc(C)cc2)csc1Nc1c(C)n(C)n(-c2ccccc2)c1=O	-2	-2%	-36%	21%	3%
S=C(NCCCn1ccnc1)Nc1cccc(Cl)c1	-11	16%	-26%	0%	3%
CCC1=NN(C(=O)c2ccc(Cl)cc2)C(O)(c2ccccc2)C1 (centres undefined)	-22	4%	-39%	?	10µM*
O=C1COc2ccc(-c3cc(-c4ccccc4)c4c(n3)-c3ccccc3OC4)cc2N1	.	-2%	.	.	.
Cc1[nH]n(-c2ccccc2)c(=O)c1C(=O)c1ccc(Cl)cc1	0	-1%	-7%	11µM*	6%
CN(C)S(=O)(=O)c1cccc(C(=O)Nc2ccc3c(c2)CCC3)c1	-14	6%	2.8µM*	-13%	1%
CSc1nc(Nc2ccc(C)cc2)c(C#N)c(-c2ccccc2)n1	.	0%	.	.	.
NS(=O)(=O)c1ccc(CCNc2ncnc3sccc23)cc1	-21	1%	-41%	?	4µM*
Cc1ccc(-c2nnn(C/C(N)=N/O)n2)cc1	0	3%	-9%	2.8µM*	2.8µM*
COc1ccc2c(c1)O[C@@H](c1ccc3c(c1)OCO3)[C@H](OC(=O)N[C@H]1CCCc3ccccc31)C2=O	.	.	.	-1%	5%
CCOc1ccc(C(=O)CCN2CCCCC2)cc1	-3	-1%	-6%	33%	-9%
O=S(=O)(c1ccccc1)c1ncc(C(F)(F)F)cc1O	3	7%	-10%	?	1%
O=C(CCl)N(c1ccccc1)C1CCS(=O)(=O)C1 (centres undefined)	5	-1%	-52%	18µM*	?
COc1ccccc1Nc1nc(N)nc(CN2CC(C)CC(C)C2)n1 (centres undefined)	12	-9%	9%	8.9µM*	-1%[10 µM]
COc1cccc(NC(=S)Nc2cc(C)cc(C)n2)c1	-2	-6%	-8%	1.3µM*	?
CSc1cccc(-c2nnc(NC(=O)c3ccc4c(c3)OCCO4)o2)c1	.	-14%	.	.	.
Cc1ccccc1OCCn1c(=S)[nH]c2ccccc21	-5	-3%	-11%	2.5µM*	4.5µM*
CCCCNc1c2c(nc3c(-c4ccccc4)c(C)nn13)CCC2	13	-2%	4%	-4%	1%
COc1ccccc1CNC(=O)c1ccc2nc(N3CCOCC3)sc2c1	6	-3%	-1%	14%	0%
CC(c1n[nH]c(=S)n1-c1ccc(F)cc1)N1CCCCC1 (centres undefined)	-15	-6%	13%	13µM*	?
O=C(CCCOc1ccc(Cl)cc1Cl)Nc1ccccc1C(=O)O	1	3%	-16%	8%	-12%
COc1ccc(CC(=O)NC(C)c2nnc(SCC(=O)Nc3cc(C)ccc3OC)n2C)cc1 (centres undefined)	7	2%	16%	28%	-4%[10 µM]

From PubChem BioAssay
